# Test results reported in PubChem BioAssay AID587 (National Center for Advancing Translational Sciences (NCATS), 2007).
# In all, about 59,000 compounds went through this assay and about 35 (0.06%) were called active. About 19% were inconclusive and are not listed. Rule as the data show it: active = max dye-equivalent concentration above about 10 nM; inconclusive = between about 1.1 nM and that limit; inactive = weaker than that. For the sample, actives were picked, then their nearest neighbours and some compounds at random.
# Assay: qHTS Assay for Spectroscopic Profiling in Texas Red Spectral Region
# Details: Compound fluorescence, Texas Red channel, 547/618 nm
# Text: NIH Molecular Libraries Screening Centers Network [MLSCN] NIH Chemical Genomics Center [NCGC] […] Occasionally, the artifactual effect may originate from the compound#s own spectral or other biophysical properties which generally tend to track its assay concentration. Pre-screening/profiling the library with respect to the compounds# spectral properties should help one exclude false positives early on. While the most informative fluorescent profiling data set is obtained by performing a full excitation and emission scan of each well by using a monochromator-based plate reader, such an approach is practical only on a very limited scale as scanning each well requires long time. An alternative approach, applied here, is to perform plate reader scans using selected excitation and emission wavelength pairs to generate a multidimensional relational database that correlates compound concentration and the respective relative fluorescence intensity at a given wavelength set. A standard curve of Texas Red (TR) present on each plate as six-point concentration series, was used to compute a normalized fluorescence response, termed dye-equivalent concentration, for each compound at each concentration.
# NCGC Assay Protocol Summary: Buffer: 100 mM Tris buffer, pH 8.0 Dye standard plate: The wells in columns 1 through 4 of a Kalypsys polypropylene 1536-well compound plate were filled with standard solutions of fluorophore corresponding to the spectral region of interest. Solutions of TR were placed in the following wells: U1, V1: 3 mM, U2, V2: 300 uM, U3, V3: 30 uM, U4, V4: zero (DMSO), W1, X1: 3 uM, W2, X2: 900 nM, W3, X3: 300 nM, W4, X4: zero (DMSO). Assay Steps: Six uL of buffer were dispensed to 1536-well Greiner black plates. Compounds and dye standards (23 nL) were transferred via Kalypsys PinTool. The plates were incubated for 15 min at room temperature, and then read on ViewLux (Perkin-Elmer) High-throughput CCD imager using 547 nm and 618 nm excitation and emission filter set. Keywords: NIH Roadmap, MLSCN, MLI, MLSMR, qHTS, NCGC, Texas Red, Fluorescent Profiling.
row,Compound,max dye-equivalent concentration
1,O=C(c1cnccn1)N1CCC[C@@]2(CCN(Cc3ccncc3)C2)C1,inactive
2,Cc1noc(C)c1-c1nc(Nc2ccccc2)c2ccccc2n1,inactive
3,O=C(NCCCCO)C(F)(F)C(F)(F)C(F)(F)C(=O)NCCCCO,inactive
4,CC[C@]1(C)CC(=O)NC1=O,inactive
5,O=C(NCC1CCCO1)C(C(=O)c1ccccc1)n1cc(Cl)ccc1=O (configuration not stated),inactive
6,CCc1c(C)sc(NC(=O)c2ccc(Br)o2)c1C(=O)OC,inactive
7,CCCOC(=O)C1=C(C)NC2=C(C(=O)C(C(=O)OC)C(C)C2)C1c1ccc(N(C)C)cc1 (configuration not stated),inactive
8,CC(C)c1nc2oc3c(N4CCN(C)CC4)ncnc3c2c2c1CCC2,inactive
9,CCOCCN(C=O)c1cccc(OC)c1,inactive
10,COCCNC(=S)c1ccc(OC)cc1,inactive
11,CCC(C)(C(=O)NC1CCCC1)N(C(=O)CNC(C)=O)c1ccc(C)cc1 (configuration not stated),inactive
12,CN1CCN(c2ncc3nc(-c4ccc(Cl)cc4)c(=O)n(-c4ccccc4)c3n2)CC1,inactive
13,C[N+]1(CCNC(=O)/C=N/O)CCCCC1,inactive
14,COc1ccc(-c2nc3cnc(N(C)C)nc3n(Cc3cccs3)c2=O)cc1,inactive
15,CCOC(=O)C1CCN(C(=O)Cn2cc(C#N)c3ccccc32)CC1,inactive
16,CCc1ccccc1NC(=O)CSc1nnc([C@@H](NC(=O)OC(C)(C)C)C(C)C)o1,inactive
17,CC(C)C(C(=O)NC1CCCCC1)N(CC1CCCO1)C(=O)CNS(=O)(=O)c1ccc(F)cc1 (configuration not stated),inactive
18,COC(=O)c1ccccc1NC(=O)CSc1ccccn1,inactive
19,CCc1ccccc1N(CC(=O)N1CCN(c2ccccc2F)CC1)S(C)(=O)=O,inactive
20,CC1Cn2c(nnc2-c2cccs2)S1 (configuration not stated),inactive
21,Cc1cc(C(F)(F)F)n2ncc(-c3ccccc3)c2n1,inactive
22,CCCCn1c(SCC(=O)N2CCC(C(=O)OCC)CC2)nc2cc(S(N)(=O)=O)ccc21,inactive
23,O=C(CN(c1ccc2c(c1)OCCO2)S(=O)(=O)c1ccccc1)Nc1ccc2c(c1)OCO2,inactive
24,Cc1c(C(=O)CN2CCOCC2)[nH]c2ccccc12,inactive
25,CCOc1ccc(CCNC(=O)C2CCN(c3ccc(N4CCOCC4)nn3)CC2)cc1OCC,inactive
26,CCOC(=O)c1[nH]c2ccc(C)cc2c1N=C(C)N(C)C,inactive
27,COc1ccccc1CNc1ncnc2ccc(-c3ccc4c(c3)OCO4)cc12,inactive
